Reference: PubChem BioAssay (NCI)
Values joined by “and” are separate entries in the source; they are usually repeats but may differ in a detail not shown here. Equal values may be shown once. Compounds without any hit were thinned out: in the full panel of roughly 83,000, 20% have a hit.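 Each cell line was grown in a 96-well plate and treated with one concentration of compound for 48 hours. Values below 10 were considered active.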

How the values were obtained:
Experiment in all cases: NCI-60 one-dose screen, 48 h (100 = growth as untreated, 0 = no growth, -100 = all killed)
Conditions in all cases: 10 µM unless noted
[1] = system: DU-145 prostate
[2] = system: K-562 leukemia
[3] = system: MALME-3M melanoma
[4] = system: MDA-MB-231 breast
[5] = system: RXF 393 renal
[6] = system: SF-268 CNS
[7] = system: SF-295 CNS
[8] = system: SF-539 CNS
[9] = system: UACC-257 melanoma
[10] = system: M14 melanoma

Measured: growth

OCCN1CCCCCCC1
inactive: [1] 113% | [2] 105% | [3] 96% | [4] 99.5% | [5] 100% | [6] 107% | [7] 95.9% | [8] 98.7%

CC(C)(O)C(=O)O
inactive: [1] 94.5% | [2] 123% | [3] 88.4% | [4] 86.4% | [5] 113% | [6] 103% | [7] 103% | [8] 101% | [9] 99.8%

OCC1OC(O)C(O)C(O)C1O (stereo unspecified)
inactive: [1] 120% | [2] 110% | [3] 180% | [4] 116% | [5] 124% | [6] 102% | [7] 102% | [8] 102% | [9] 114%

CCc1cc(C)cc(O)c1
inactive: [1] 122% | [2] 100% | [3] 112% | [4] 112% | [5] 94.4% | [6] 124% | [7] 116% | [8] 128% | [9] 96.1% | [10] 103%

O=C(O)/C=C\C(=O)Nc1cccc2ccccc12
inactive: [1] 109% and 123% | [2] 110% and 94% | [3] 116% and 119% | [4] 85.1% and 107% | [5] 113% and 132% | [6] 78.6% and 107% | [7] 117% and 104% | [8] 89.2% and 110% | [9] 95.1% and 101% | [10] 99.6% and 96.8%

O=c1[nH]cnc2c1ncn2C1OC(CO)C(O)C1O (stereo unspecified)
inactive: [1] 126% and 133% and 112% | [2] 105% and 108% and 113% | [3] 131% and 124% and 110% | [4] 110% and 105% and 108% | [5] 129% and 118% | [6] 114% and 112% and 94.2% | [7] 124% and 111% and 88.8% | [8] 113% and 96.1% | [9] 104% and 119% | [10] 100% and 107% and 98.2%

CCCCNc1ccc(Nc2ccccc2)cc1
inactive: [1] 84% | [2] 48.9% | [3] 54.8% | [4] 64.4% | [5] 83.9% | [6] 110% | [7] 56.3% | [8] 83.8% | [9] 62.7%

CC(=O)Nc1ccc(S(N)(=O)=O)cc1
inactive: [1] 111% and 113% | [2] 102% and 110% | [3] 109% | [4] 102% and 119% | [5] 115% | [6] 105% and 115% | [7] 93.8% and 92.8% | [8] 100% and 101% | [9] 88.6% and 94.9%

NC(=O)NCCCC(N)C(=O)O (stereo unspecified)
inactive: [1] 101% | [2] 97.9% | [3] 93.1% | [4] 104% | [5] 106% | [6] 104% | [7] 117% | [8] 103% | [9] 102%

Nc1ccc2c(O)cc(S(=O)(=O)O)cc2c1
inactive: [1] 114% and 110% | [2] 93% and 96.7% | [3] 122% and 111% | [4] 107% and 106% | [5] 110% and 89.3% | [6] 118% and 101% | [7] 99.5% | [8] 87.2% and 96% | [9] 101% and 94.3%

c1ccc2c(c1)OC1OC2Oc2ccccc21
inactive: [1] 113% | [2] 96.1% | [3] 113% | [4] 114% | [5] 97.1% | [6] 99.3% | [7] 115% | [8] 106% | [9] 101%
